# In the library only some 1% were active in any assay of this set; here they are far more common.
# HEK293 viab: reduces viability of HEK-293 SNCA reporter cells; Potency, µM (top dose mostly 57.1 µM), for the others: top-dose activity change, negative = cytotoxicity, hits mostly cytotoxic; HEK-293-SNCA-luc viability, GF-AFC fluorescence, 24 h; 0.12% of 150,000 active;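 further: potency means the concentration at half of the fitted maximal effect; 0% = DMSO-treated cells and -100% = medium-only wells without cells; nearly all actives have a fitted effect of over 30% in size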
#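 Cytotoxicity counterscreen: after 24 h compound treatment of genome-edited SNCA-luciferase HEK-293 cells, live-cell protease substrate GF-AFC read by fluorescence after 30 min; activity scaled between DMSO (0%) and medium-only (-100%), curves Hill-fitted.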
# GPT2 inh: blocks human glutamate pyruvate transaminase 2; Q8TD30; Recombinant GPT2, coupled pyruvate oxidase/HRP Amplex Red fluorescence; Potency, µM (highest dose often 57.7 µM), for inactives: at the top dose activity change, negative = inhibition, most hits filed as inhibitors; 0.25% of 100,000 active; AID 1671188; further: potency means the concentration at half of the fitted maximal effect; nearly all actives have a fitted effect of over 60% in size
# Target sequence (Q8TD30 whole entry, looked up): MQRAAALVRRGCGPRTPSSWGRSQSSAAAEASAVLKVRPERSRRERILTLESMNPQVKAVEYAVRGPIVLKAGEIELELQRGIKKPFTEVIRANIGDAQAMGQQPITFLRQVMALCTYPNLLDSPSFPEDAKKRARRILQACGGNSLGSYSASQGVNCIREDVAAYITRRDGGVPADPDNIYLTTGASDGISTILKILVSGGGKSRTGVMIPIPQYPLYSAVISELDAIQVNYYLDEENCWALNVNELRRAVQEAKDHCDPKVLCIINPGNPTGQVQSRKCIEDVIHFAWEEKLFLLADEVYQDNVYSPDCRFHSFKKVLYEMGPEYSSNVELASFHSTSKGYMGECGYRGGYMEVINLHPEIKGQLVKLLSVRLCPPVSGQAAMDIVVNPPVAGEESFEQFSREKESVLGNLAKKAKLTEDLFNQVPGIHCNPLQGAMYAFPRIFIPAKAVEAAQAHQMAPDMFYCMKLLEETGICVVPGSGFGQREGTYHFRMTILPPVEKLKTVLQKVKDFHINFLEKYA
#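 GPT2 10ng/uL, a-KG 250uM, L-Ala 2mM, HEPES pH7.5 + 0.0001% Tween; 30 min RT. Then Amplex mix (PO/HRP/ThPP), 30 min RT dark, fluorescence. AOA 50uM used as positive control.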
# IP6K1 inhibitor: blocks human inositol hexakisphosphate kinase 1; Q92551; IP6K1 kinase, ADP-Glo luminescence, 2 h; hits give low values; activity change, % (series mostly up to about 58 µM); 0.81% of 140,000 active; in the data active means activity change below about -25%
#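 ADP-Glo luminescence measures ADP made by human IP6K1 during a 2 h RT reaction with ATP/IP6 (mix at 1.3 mM/130 uM); top library doses 57.5 and 19.1 uM final.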
# SNCA expr inhib: reduces expression of the alpha-synuclein gene | AID 1671194 | Potency, µM (doses to about 57.2 µM), without a hit: at the highest dose activity change, negative = inhibition, hits mostly inhibitors | HEK-293 SNCA-luciferase knock-in, luminescence, 24 h | 0.17% of 140,000 active;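 further: potency means the concentration at half of the fitted maximal effect; plate controls were DMSO cells for no effect and cell-free wells for full effect; nearly all actives have a fitted effect of over 45% in size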
# IP6K1 conf: confirmation of human IP6K1 inhibitors. AID 1645852. Potency, µM (doses to about 49 µM), without a hit: at the top dose activity change, negative = inhibition, actives largely listed as inhibitors. 13% of 1,200 active. recombinant IP6K1 kinase, ADP-Glo luminescence, 2 h. shares compounds with IP6K1 inhibitor; further: potency means the concentration at half of the fitted maximal effect; nearly all actives have a fitted effect of over 65% in size
# * marks the source's active call; other numbers are inactive results; i = inactive; ? = inconclusive; · = no result given; [ ] = dose if it differs, or a comment. Unless noted, the call rests on the fitted dose curve; in most records, active means well fitted curve in the direction sought with a large enough effect; inconclusive means small, poorly fitted or top-dose-only effect, or another doubt; inactive means no such curve, though single readings can be large; an effect the other way counts as inactive or inconclusive. Unless noted, on the % scale 0 is the no-effect control and ±100 the full control effect.
SMILES,HEK293 viab,GPT2 inh,IP6K1 inhibitor,SNCA expr inhib,IP6K1 conf
CCc1ocnc1C(=O)N1C[C@H]2OC(=O)N(CCCN3CCOCC3)[C@H]2C1,6.6%,2.3%,-72.4*,15.3%,-11.3%
Cc1ccc(C(=O)Nc2nc3nc(C)cc(=O)n3[nH]2)cc1,0.5%,·,-26.8*,17.6%,-18.2%
CC1=C[C@@H](CNCc2ccccc2F)[C@H](C(C)C)C[C@H]1Cc1nc2c(C)cccc2[nH]1,?,2.3%[88.5 µM],0.0,?,·
O=C(c1ccc(F)c(F)c1Nc1ccc(I)cc1F)N1CC(O)([C@H]2CCCCN2)C1,-3.2%,2.5%,·,8.1%,-2.8%
COc1ccc(-c2nnc([C@H]3CCN(C(=O)c4ccccc4)C3)o2)cc1,?,-12.8%[88.5 µM],-7.5,-20.7%[87.6 µM],·
O=[S+]1([O-])[C@@H](Cc2ccccc2)[C@H](COCc2ccccc2)CN1c1ccccc1,·,·,11.6,·,·
COc1ccccc1CCNC(=O)CCc1c(C)c2cc3c(C)c(C)oc3cc2oc1=O,2.7%,·,-25.5*,-12.9%,-13.3%
COCC1CN(C(C)=O)CC12CCN(Cc1cccc(Br)c1)CC2 (configuration not stated),-6.4%,i,21.3,-1.8%,·
Cc1ccc(S(=O)(=O)c2cnc(SCC(=O)Nc3ccc4c(c3)OCCO4)[nH]c2=O)cc1,-3.6%,·,-30.4*,20.0%,?
CC(C)Nc1cc(-c2c[nH]c(C(=O)N[C@H](CO)c3cccc(Cl)c3)c2)c(Cl)cn1,-22.3%,0.4%,-19.2,?,·
COc1ccc(CN2CCNc3cc(Nc4cccnc4)ncc3C2)cc1O,-22.0%[87.6 µM],0.5%[88.5 µM],-21.3,17.0%[87.6 µM],·
CC(C)CC(=O)NC1CCN(c2cn[nH]c(=O)c2)CC1,?,-11.3%,-0.8,29.8%,·
O=C(CCc1ccccc1)N(Cc1cccnc1)c1nc2ccc(F)cc2s1,-2.7%,·,-14.6,7.7%,·
COc1ccc(-c2ccc(C(=O)N(C)c3ccccc3)cc2)nn1,·,·,-16.5,·,?
NC(=O)Cc1c[nH]c2ncc(-c3ccc(F)cc3)cc12,6.1%[87.6 µM],i,-29.2*,9.9%[87.6 µM],?
O=C(NCCc1ccc(Cl)cc1)c1ccc2nnc(Cc3ccc(Cl)cc3)n2c1,-4.3%[12.5 µM],i,0.3,-5.5%,·
C[C@H](C(=O)N1CCOCC1)C1CC[C@@]2(C)Cc3sc(-c4ccccc4)nc3[C@@H](C)[C@@H]2[C@H]1O (some centres not stated),-7.3%,2.5%,0.3,3.16µM*,·
CN1Cc2ncnc(NCC3CC3)c2CN(c2ccc(Cl)cc2)C1=O,-2.4%,-3.0%,-8.1,-7.6%,·
COc1cccc(NC(=O)C2CCN(S(=O)(=O)c3cc(-c4noc(C)n4)ccc3C)CC2)c1,-12.2%,·,-36.4*,-12.7%,-7.1%
COc1ccc(NC(=O)C2CCN(C(=O)c3ncn4c3COC(c3ccccc3)C4)CC2)cc1 (configuration not stated),0.5%,i,-30.5*,84.5%,-12.6%
Cc1cccc(C(=O)n2nc(-c3cccnc3)nc2NCc2ccccc2)c1,1.0%,·,-29.9*,17.8%,?
Cc1cc(NC(=O)Cn2c(=O)nc(-c3ccccc3F)c3cc(Cl)ccc32)ccc1Br,4.5%,·,-25.4*,17.4%,9.6%
Cc1oc2c(c(C)cc3oc(=O)c(CC(=O)NCCc4ccccc4F)c(C)c32)c1C,-0.7%,·,-27.3*,17.0%,-11.9%
Cc1[nH]c(/C=C2\C(=O)Nc3ccc(F)cc32)c(C)c1C(=O)NCCN1CCCC1,-11.1%,i,-5.4,·,1.9%[18.9 µM]
N#Cc1ccc(OC(=O)c2cc(-c3ccc(Cl)cc3)on2)cc1,4.9%,·,2.3,-4.6%,·
SMILES,HEK293 viab,GPT2 inh,IP6K1 inhibitor,SNCA expr inhib,IP6K1 conf
COc1cc2c(cc1-c1ccc(OC(F)(F)F)cc1)OCC(C)(C)CC2CO (configuration not stated),-13.3%[23.9 µM],-15.4%[27.3 µM],9.7,-15.5%[25.6 µM],·
Cc1cc(=O)[nH]c2nnc(SCC(=O)Nc3ccc(OC(F)(F)F)cc3)n12,2.0%,·,-25.2*,6.8%,5.7%
Cc1cc(C)c2oc(-c3ccc(C)c(NC(=O)/C=C/c4ccco4)c3)nc2c1,-3.8%,·,-35.5*,33.2%,?
COc1ccccc1NC(=O)C1=C(C)Nc2nc3ccccc3n2C1c1cccc(Br)c1 (configuration not stated),9.4%,·,-26.0*,0.4%,-2.1%
O=C(c1ccccc1F)N1CCN(c2nccc(Nc3ccccc3Cl)n2)CC1,9.7%,-4.1%,3.1,-22.7%,·
COc1cccc(-c2ncc3c(n2)OCCN(c2cccc(C(F)(F)F)c2)C3=O)c1,-17.6%[87.6 µM],-10.7%[88.5 µM],-11.6,-15.8%[87.6 µM],·
